Assay results: the supplement of paper PMC6555819

What was measured:
Assay in all cases: PBM binding z-score (relative to random genomic background probes); higher = stronger binding; sequences stand for … in GC…GCGATTGACAGCGTAGAATGAAGG
[1] = test system: PPARg:RXRa DBDmut IVT, anti-RXR (DBD mutation: RXRa K156A/R161A, NR concentration 270 nM, RXRa partner concentration 90 nM)
Outline: (§1)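 Antibodies against each partner of ligand-free nuclear receptor dimers (one per run) detected binding on custom Agilent 4×180K protein-binding microarrays after 1 h incubation. The double-stranded probes had 34-nt variable regions carrying direct-repeat seeds, single-nucleotide variants, half-site ablations and random human genomic background sequences. Binding z-scores, from regression-normalized fluorescence, use the random background probes as reference.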

[2] = test system: PPARg:RXRa IVT, anti-PPARg (NR concentration 270 nM, RXRa partner concentration 90 nM)
Outline: as §1

[3] = test system: PPARg DBDmut:RXRa IVT, anti-PPARg (DBD mutation: PPARg1 K132A/R137A, NR concentration 270 nM, RXRa partner concentration 90 nM)
Outline: as §1

[4] = test system: PPARg DBDmut IVT, anti-PPARg (DBD mutation: PPARg1 K132A/R137A, NR concentration 270 nM)
Outline: as §1

[5] = test system: PPARg homodimer (NR concentration 180 nM)
Outline: as §1

[6] = test system: PXR:RXRa (NR concentration 270 nM, RXRa partner concentration 90 nM)
Outline: as §1

[7] = test system: PXR homodimer (NR concentration 270 nM)
Outline: as §1

[8] = test system: RARa:RXR (NR concentration 270 nM, RXRa partner concentration 90 nM)
Outline: as §1

[9] = test system: RARa homodimer (NR concentration 270 nM)
Outline: as §1

[10] = test system: RARb:RXRa (NR concentration 270 nM, RXRa partner concentration 90 nM)
Outline: as §1

[11] = test system: RARb homodimer (NR concentration 270 nM)
Outline: as §1

[12] = test system: RARg:RXRa (NR concentration 270 nM, RXRa partner concentration 90 nM)
Outline: as §1

[13] = test system: RARg homodimer (NR concentration 270 nM)
Outline: as §1

[14] = test system: RXRa DBDmut IVT, anti-RXR (DBD mutation: RXRa K156A/R161A, NR concentration 90 nM)
Outline: as §1

[15] = test system: RXRa homodimer (NR concentration 180 nM)
Outline: as §1

[16] = test system: THRa:RXRa (NR concentration 90 nM, RXRa partner concentration 90 nM)
Outline: as §1

[17] = test system: THRa homodimer (NR concentration 90 nM)
Outline: as §1

[18] = test system: VDR homodimer (NR concentration 270 nM)
Outline: as §1

Row | Sequence | PBM binding z-score [1] | PBM binding z-score [2] | PBM binding z-score [3] | PBM binding z-score [4] | PBM binding z-score [5] | PBM binding z-score [6] | PBM binding z-score [7] | PBM binding z-score [8] | PBM binding z-score [9] | PBM binding z-score [10] | PBM binding z-score [11] | PBM binding z-score [12] | PBM binding z-score [13] | PBM binding z-score [14] | PBM binding z-score [15] | PBM binding z-score [16] | PBM binding z-score [17] | PBM binding z-score [18]
1 | ACGGACAGGTGAGTGAAGGTAACTCAGCTGGACG | 0.373 | 0.578 | -0.111 | -0.701 | -0.338 | -0.142 | -0.376 | 0.477 | -0.21 | 0.913 | 0.226 | 0.31 | 0.674 | -0.495 | 0.344 | 1.69 | -0.483 | -0.502
2 | CCGACTGGTGCAAAGGTTACCATACTCAGTACGA | 0.299 | 2.67 | 0.0281 | -0.547 | 1.18 | 2.07 | -0.109 | 2.87 | 0.34 | 1.96 | 2.08 | 2.07 | 1.32 | 0.63 | 2.93 | 1.45 | 0.0703 | 0.351
3 | CCTTACGGATCACTGACAGGTTATAGCATTTGGA | 0.71 | -0.0645 | 0.405 | 0.544 | 0.811 | 0.356 | 0.678 | 0.397 | 1.14 | 0.471 | 0.537 | 0.614 | 0.579 | 0.744 | 0.347 | 0.372 | 0.628 | 0.612
4 | AGAATGTGGTTAAGATCAGGGAAACAGAATACAT | -0.145 | 0.0486 | 0.832 | 0.677 | 0.635 | 0.308 | 0.679 | 0.217 | 0.647 | 0.103 | 0.296 | 0.287 | 0.502 | -0.315 | -0.0174 | 0.458 | -0.00414 | 0.151
5 | TGTCAAAGTTCAAAGGGAACGTAAGTATCCACAC | -0.458 | 3.95 | 2.37 | 1.56 | 4.11 | 4.92 | 4.8 | 4.2 | 1.6 | 4.93 | 3.12 | 5.56 | 5.38 | 4.04 | 4.94 | 2.06 | -0.715 | 4.05
6 | TCTAGTTGGTCAGGGAGGTCACACACGACGGGTA | 2.21 | 3.14 | 0.418 | 0.586 | 2.66 | 4.14 | 1.55 | 4.2 | 1.51 | 3.63 | 4.42 | 4.31 | 3.88 | 1.08 | 4.14 | 3.63 | 2.88 | 3.18
7 | ACTATTAGTTGAGACGAGGTCAACCGATAGGTTG | 0.226 | 2.11 | 0.554 | 1.21 | 2.65 | 5.3 | 2.57 | 4.97 | 1.07 | 3.52 | 4.05 | 3.81 | 3.37 | 1.57 | 4.82 | 4.73 | 3.82 | 3.21
8 | CCTAATGGGCCAAAGGTCATTGATTCCAATGCTC | 3.94 | 6.02 | 0.0676 | -0.678 | 4.32 | 5.26 | 1.81 | 6.51 | 1.99 | 4.57 | 4.39 | 5.84 | 5.06 | 1.72 | 7.11 | 3.26 | 0.623 | 1.9
9 | AGTCTAAGTTCATCTAGGTAACGTAAGATATGCT | 0.694 | 2.11 | 1.22 | 1.39 | 1.48 | 4.78 | 8.13 | 2.24 | 0.123 | 3.55 | 2.48 | 3.58 | 4.02 | 4.94 | 2.6 | 2.9 | 0.767 | 5.9
10 | CCTATCAGGCCAATCTGGGTCACTCAAGGCTTGA | 4.25 | 5.29 | 0.637 | -0.095 | 1.45 | 1.27 | -0.29 | 2.62 | 0.00198 | 1.75 | 2.48 | 1.44 | 1.71 | 0.421 | 1.14 | 4.02 | 1.16 | -0.0119
11 | TTATATAGGTAAAGGTGAAAGTCGAACGATATGA | 5.88 | 6.52 | 3.04 | 2.82 | 2.08 | 0.997 | 0.227 | 1.74 | 0.54 | 1.88 | 1.64 | 1.68 | 1.27 | -0.41 | 2.15 | 1.44 | -0.395 | -0.389
12 | ACTTACGGGTCAACGAGGTTATGGCACGCGTATA | 3.48 | 4.51 | 1.34 | 0.297 | 3.2 | 5.1 | 2.74 | 5.52 | 0.8 | 4.32 | 3.9 | 5.75 | 5.68 | 2.65 | 6.57 | 4.04 | 1.32 | 3.94
13 | GATACAGGGTCAGCTAGCGGCCAGAGTATGGAAA | 1.01 | 2.05 | 0.0696 | -0.868 | 1.51 | 2.37 | -0.651 | 3.79 | 0.418 | 3.96 | 2.95 | 6.02 | 4.62 | 1.31 | 4.36 | 2.56 | -0.0331 | 0.352
14 | CGAACTAGGTGAAGGACAGTGAATCTCCGCACGC | 7.22 | 6.69 | 0.351 | 1.02 | -0.373 | -0.343 | -0.341 | -0.0643 | -0.232 | 0.792 | 0.454 | 0.04 | 0.23 | -0.281 | 0.265 | 0.232 | -0.201 | -0.373
15 | TCTCGGAGGACACGAAAGGTCATAGCTCGACATC | 2.17 | 2.14 | 1.29 | 0.408 | 3.48 | 5.31 | 1.81 | 5.39 | 1.62 | 4.26 | 4.89 | 5.58 | 5.34 | 1.71 | 5.3 | 4.24 | 2.12 | 2.67
16 | TTACCAAGGTGAAGGTCGTTGAACCCTCTGTAGA | 1.76 | 3.38 | 0.136 | 0.367 | 0.968 | 3.18 | 0.277 | 3.4 | -0.283 | 2.4 | 2.16 | 1.94 | 1.52 | 0.243 | 3 | 2.74 | 1 | 1.63
